From ChEMBL document CHEMBL3433997, “St. Jude Leishmania screening dataset” (2016)

target: Glucose transporter (Leishmania mexicana) (UniProt O61059); assay: ST_JUDE_LEISH: Cytotoxicity at 2uM final concentration against transgenic Leishmania Mexicana promastigotes LmGT2 that are glucose transport deficient and complemented with the L. Mexicana glucose transporter 2. Activity is measured by DNA content using SYBR green in vitro; type: functional

SMILES | inhibition [%]
N=c1n(Cc2ccccc2)c2ccccc2n1CC(O)c1ccc(Cl)cc1 (stereo not given) | 1.14
COc1cc(/C=C/C(=O)NC2CCC(N3CCC(c4ccccc4C)CC3)CC2)cc(OC)c1 (stereo not given) | 0.77
CC(O)C1CCCCN1C(=O)c1ccc(-c2ccc(-c3nc4cc(F)ccc4[nH]3)cc2)cc1 (stereo not given) | 3.6
O=C(NCCCCN1CCC(c2ccc(C(F)(F)F)cc2C(F)(F)F)CC1)c1ccc(NC(=O)c2ccc(Cl)cc2)cc1 | -1.54
N=C(N)NN=CC(=O)Nc1ccc(C(F)(F)F)cc1 | 3.39
CC(=O)c1cccc(NC(=O)NC2CCN(c3ccnc(Nc4ccc(F)cc4)n3)C2)c1 (stereo not given) | -0.03
O=C(Nc1cc(Cl)ccc1-n1cncn1)C1(c2ccccc2)CC1 | 5.68
OC(CNc1ccnc(Nc2cccc(OCCCN3CCOCC3)c2)n1)c1ccccc1 (stereo not given) | -0.96
NC1CCCN(Cc2cccc(-c3ccc(-c4nc5ccccc5[nH]4)cc3)c2)C1 (stereo not given) | 8.63
O=C(CCN1CCCCC1)Nc1ccc(Nc2nccc(NCC(O)c3ccccc3)n2)cc1 (stereo not given) | -2.39
C=CCOC(=O)N1CCC(CNCc2cccc(-c3ccc(-c4nc5cccc(C)c5[nH]4)s3)c2)C1 (stereo not given) | -0.89
COc1cccc2cc(C(=O)N[C@@H](CC(C)C)C(=O)N[C@H](/C=N/NC(=O)OC(C)(C)C)CC(=O)OC(C)(C)C)oc12 | 3.63
c1ccc(Oc2ccc(Nc3ccnc(Nc4cccc(CNCCCN5CCOCC5)c4)n3)cc2)cc1 | -1.79
Cc1ccc2nc(N/C(N)=N/C(=O)NC3CCCCC3)nc(C)c2c1 | 2.16
CS(=O)(=O)Cc1ccc(Nc2nccc(-c3c(-c4cccc(NC(=O)C5CCCCC5)c4)nn4ncccc34)n2)cc1 | 1.63
O=C(/C=C/c1ccc(Cl)cc1)NCCCCCN1CCC(c2c[nH]c3ccccc23)CC1 | 0.35
CN(C)c1ccc(-c2csc(C(=O)NC3CCN(Cc4ccc(C(C)(C)C)cc4)C3)c2)cc1 (stereo not given) | 5.56
CCCC[C@@H](C(=O)NCCc1ccc(Cl)cc1)N1C(=O)CCC1C(=O)Nc1ccc(Cl)c(Cl)c1 (stereo not given in full) | 0.19
COc1ccc(Nc2ncc3c(-c4cccc(NC(=O)c5ccc(N)cc5)c4)c[nH]c3n2)cc1OC | 7.97
CCCN(CCC)CCCN(CCCN(CCC)CCC)c1cc(C)nc(Nc2ccc3cc(Br)ccc3c2)n1 | 37.8

SMILES | inhibition [%]
COc1cc2nc(NCCc3ccccc3)nc(NC(C)c3ccccc3)c2cc1OC (stereo not given) | 3.19
CCCCn1c(-c2ccco2)nc2c(c(=O)c3ccccc3n2C)c1=O | 4.14
CC(C)c1ccc(CN2CCCCC(NC(=O)c3cc(-c4ccccc4F)cs3)C2)cc1 (stereo not given) | 11.2
O=C(NCc1ccco1)c1ccc(CN2CCN(C(c3ccccc3)c3ccccc3)CC2)cc1 | 4.79
COc1cccc(C(=O)Nc2ccc(Nc3nc(C)cc(N4CCCCC4)n3)cc2)c1OC | 0.19
C[C@H](Cc1ccc(C[C@@H](C)NCC(O)c2cc(Cl)c(N)c(Cl)c2)cc1)NCC(O)c1cc(Cl)c(N)c(Cl)c1 (stereo not given in full) | 1.14
COc1ccc(C(C(=O)NC2CCN(C[C@H](O)c3ccnc4ccc(OC)cc34)CC2)N2CCN(Cc3ccccc3)CC2)cc1 (stereo not given in full) | -0.21
CCCCN(CCCC)CCNC(=O)c1ccc(-c2nc3cc(Cl)ccc3[nH]2)c(OCC)c1 | 4.26
CC(C)Cc1c(O)nc(SCCN2CCOCC2)[nH]c1=O | -0.43
Cc1cc(N/N=C/c2cccc([N+](=O)[O-])c2)c2ccc(F)cc2n1 | 0.94
O=C(/C=C/c1ccccc1)N1CCOC(CCN2CCC(c3ccccc3)CC2)(c2ccc(Cl)c(Cl)c2)C1 (stereo not given) | 7.43
COC1CCC(C(=O)Nc2ccc(-c3cccc(-c4nc5cccc(C)c5[nH]4)c3)cc2)CC1 (stereo not given) | 3.5
CC(C)C[C@@H](/C=N/NC(N)=O)NC(=O)[C@H](CC(C)C)NC(=O)[C@H](CC(C)C)NC(=O)OCc1ccccc1 | 4.41
CN(C)CCOc1cc(NC(=O)Nc2ccc(-c3ccncc3)c(Cl)c2)ccc1I | 1.54
CNCCNc1nccc(N2CCc3ncnc(Nc4ccc(OCc5cccc(F)c5)c(Cl)c4)c3C2)n1 | 2.3
C=CCCCNCC(NCCCNc1cc(=O)c2ccccc2[nH]1)c1cc(Br)cc(Br)c1 (stereo not given) | 0.77
Cc1nc(-c2ccc(-c3ccc(C(=O)Nc4ccc(I)c(OCC5CCCN5C)c4)cc3)c(C)c2)no1 (stereo not given) | 5.6
COc1cccc(CNC[C@@H](O)[C@H](Cc2ccccc2)NC(=O)c2cc3c4c(c2)c(C(C)C)cn4CCS(=O)(=O)N3C)c1 | 8.04
Cc1cccc(OC2CCN(c3ncc(C(=O)NCCCN4CCCC4=O)cc3Cl)CC2)c1 | 0.99
CCN(CC)CCCNc1nccc(N2CCc3ncnc(Nc4ccc(OCc5cccc(F)c5)c(Cl)c4)c3C2)n1 | 7.87
